# PubChem BioAssay (NCI)
# About 83,000 compounds went through this panel and 20% of them were active in at least one assay; those are over-represented in the sample as a whole.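 Values shown are percent growth following 48 h exposure of cells in 96-well plates to a single concentration of compound; below 10 was considered active.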 Unmarked numbers belong to inactive results. Activity calls are given as the source filed them.
# Legend:
# Assay in all cases: NCI-60 one-dose screen, 48 h (100 = growth as untreated, 0 = no growth, -100 = all killed)
# Conditions in all cases: 10 µM unless noted
# HCT-15 colon = test system: HCT-15 colon
# HT29 colon = test system: HT29 colon
# SNB-75 CNS = test system: SNB-75 CNS
# SNB-19 CNS = test system: SNB-19 CNS
# U251 CNS = test system: U251 CNS
# PC-3 prostate = test system: PC-3 prostate
# SK-MEL-5 melanoma = test system: SK-MEL-5 melanoma
# UACC-62 melanoma = test system: UACC-62 melanoma
# LOX IMVI melanoma = test system: LOX IMVI melanoma
# SK-MEL-28 melanoma = test system: SK-MEL-28 melanoma
# SK-MEL-2 melanoma = test system: SK-MEL-2 melanoma
# EKVX NSCLC = test system: EKVX NSCLC
# SN12C renal = test system: SN12C renal
# UO-31 renal = test system: UO-31 renal
# TK-10 renal = test system: TK-10 renal
# ACHN renal = test system: ACHN renal
# CAKI-1 renal = test system: CAKI-1 renal
# A498 renal = test system: A498 renal
# CCRF-CEM leukemia = test system: CCRF-CEM leukemia
# MOLT-4 leukemia = test system: MOLT-4 leukemia
SMILES,growth (HCT-15 colon),growth (HT29 colon),growth (SNB-75 CNS),growth (SNB-19 CNS),growth (U251 CNS),growth (PC-3 prostate),growth (SK-MEL-5 melanoma),growth (UACC-62 melanoma),growth (LOX IMVI melanoma),growth (SK-MEL-28 melanoma),growth (SK-MEL-2 melanoma),growth (EKVX NSCLC),growth (SN12C renal),growth (UO-31 renal),growth (TK-10 renal),growth (ACHN renal),growth (CAKI-1 renal),growth (A498 renal),growth (CCRF-CEM leukemia),growth (MOLT-4 leukemia)
C[C@@H]1N=C(c2ccc(Cl)cc2Cl)Nc2nc3ccccn3c2C1=O,35.1%,7.68% (active),58.7%,60.8%,41.4%,39.1%,39.6%,40.5%,51.3%,60.7%,38.2%,82.5%,75.8%,52.4%,74.5%,60.2%,47.2%,60.7%,56.6%,50.4%
C=C(C)[C@@H]1CC[C@]2(C#N)CC[C@]3(C)[C@H](CC[C@@H]4[C@@]5(C)CCCNC(C)(C)[C@@H]5CC[C@]43C)[C@@H]12,23%,9.37% (active),83.9%,78.6%,16.7%,68.7%,86.4%,88.6%,-44.3% (active),97.3%,110%,68.9%,60.3%,71.8%,118%,94.6%,62.2%,82.4%,50.6%,40%
N#Cc1nn(-c2ccccn2)c(N)c1C#N,102%,86.4%,87.3%,101%,103%,95.4%,104%,99.1%,101%,105%,93.7%,94%,105%,91.1%,98.7%,99.6%,92.7%,106%,105%,92.9%
C=CN(C(=O)N1CCN(c2cc3c(cc2F)c(=O)c(C(=O)O)cn3C2CC2)CC1)c1nc(-c2ccc(C)cc2)cs1,9.38% (active),6.66% (active),14.4%,18.5%,11.4%,14.7%,26.6%,29.2%,8.56% (active),42.1%,35.2%,24.2%,8.99% (active),13.4%,42.3%,27.7%,20.9%,-4.05% (active),4.64% (active),13.9%
